Assay outcomes from PubChem BioAssay.
In the library only some 0.86% were active in any assay of this set; here they are far more common.
AmpC no deterg = AmpC beta-lactamase inhibition without detergent; P00811; AmpC nitrocefin hydrolysis, absorbance 480 nm, 0.0001% Triton; Potency, µM (titrated, usually from 57.1 µM), for inactives: at the highest dose activity change, negative = inhibition, most hits filed as inhibitors; 330,000 tested, 0.52% active; AID 485341;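 also: potency is read from the fitted curve at half-maximal effect; plate controls were no compound for no effect and no enzyme for full effect; nearly all actives have a fitted effect of over 20% in size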
Target sequence (P00811 whole entry, looked up): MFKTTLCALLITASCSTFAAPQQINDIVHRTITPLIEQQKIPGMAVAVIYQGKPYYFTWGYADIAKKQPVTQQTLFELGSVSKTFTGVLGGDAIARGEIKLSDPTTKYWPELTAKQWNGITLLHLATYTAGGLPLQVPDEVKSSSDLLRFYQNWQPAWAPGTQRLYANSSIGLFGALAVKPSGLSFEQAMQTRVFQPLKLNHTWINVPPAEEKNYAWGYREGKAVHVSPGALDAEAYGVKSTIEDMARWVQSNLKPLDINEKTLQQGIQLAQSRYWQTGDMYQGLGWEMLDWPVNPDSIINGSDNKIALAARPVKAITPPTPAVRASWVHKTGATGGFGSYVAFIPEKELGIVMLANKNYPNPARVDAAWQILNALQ
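AmpC (5.3 nM in the dispensed reagent) in 20 mM phosphate pH 7.0 with 0.01% (detergent screen) or 0.0001% Triton X-100 was preincubated with compounds for 15 min at room temperature. Nitrocefin was then added from an 800 uM solution, and hydrolysis was followed at 480 nm.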
AmpC inh detg = AmpC beta-lactamase inhibition with detergent present; AmpC hydrolysis of nitrocefin, absorbance 480 nm, 0.01% Triton; Potency, µM (doses to about 114 µM), inactives show at the highest dose activity change, negative = inhibition, hits mostly inhibitors; 370,000 tested, 0.041% active;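 also: potency is read from the fitted curve at half-maximal effect; 0% = no-compound wells and -100% = no-enzyme wells; nearly all actives have a fitted effect of over 25% in size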
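AmpC (5.3 nM in the dispensed reagent) in 20 mM phosphate pH 7.0 with 0.01% (detergent screen) or 0.0001% Triton X-100 was preincubated with compounds for 15 min at room temperature. Nitrocefin was then added from an 800 uM solution, and hydrolysis was followed at 480 nm.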
AMA1 RON2 block = disrupts binding of P. falciparum AMA1 to RON2; AlphaScreen AMA1-biotinylated RON2 peptide binding; Potency, µM (doses to about 58.2 µM), for the others: at the highest dose activity change, negative = inhibition, hits mostly inhibitors; 360,000 tested, 0.2% active;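 also: potency is read from the fitted curve at half-maximal effect; 0% = vehicle wells and -100% = peptide control; nearly all actives have a fitted effect of over 45% in size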
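AMA1 (3D7) with his tag at 25 nM final met compounds first, then biotinylated RON2 peptide at 25 nM; detection used donor plus acceptor beads, 10 µg/mL apiece, read by AlphaScreen after 30 min at room temperature.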
NS1 inh = influenza NS1 inhibition | AID 2326 | Potency, µM (doses to about 46.1 µM), inactives show top-dose activity, positive = more growth | 270,000 tested, 0.4% active; calls by dose curve; also: potency is read from the fitted curve at half-maximal effect; actives are rising curves; nearly all actives have a fitted effect of over 50% in size
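OD600 was taken as the measure of yeast growth restored by compound in an NS1-expressing S. cerevisiae strain. Cells had been washed out of glucose medium and diluted 1:100 into galactose -URA medium, pH 6.0.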
Flu NS1 inh = influenza NS1 function inhibition validation. shares compounds with NS1 inh. influenza NS1 function cell assay, 15-point titration. activity change, negative = inhibition, % at 32.9 µM. 1,400 tested, under 10 active. AID 492980; calls by dose curve; also: 0% is about no effect
PR8 titer = influenza virus titer reduction, NS1 project. virus titer (log TCID50), log10 TCID50 at 5 µM. shares compounds with NS1 inh. 95 tested, 30% active. AID 504647. MDCK infected influenza A/PR/8/34, virus titer TCID50; active compounds read low; call rule not given here
* = called active by the depositor; ? = inconclusive; · = no result given. Unless noted, calls follow the shape of the dose curve; as a rule, active = well fitted curve in the direction sought with a large enough effect; inconclusive = small, poorly fitted or top-dose-only effect, or another doubt; inactive = no such curve, though single readings can be large; an effect the other way counts as inactive or inconclusive.

SMILES	AmpC no deterg	AmpC inh detg	AMA1 RON2 block	NS1 inh	Flu NS1 inh	others
COc1ccc(Nc2cc(C)c3cc(NC(=O)COc4cccc(C)c4)ccc3n2)cc1	·	6.0%	·	·	·
CN(C)c1ccc(C(CNS(=O)(=O)c2ccc(F)cc2)c2c[nH]c3ccccc23)cc1 (stereo not given)	-30.9%	8.0%	?	16.5%	·
CCCCCCCCCCCCCCCCCCNC(=O)OCC(COP(=O)([O-])OCC[n+]1ccsc1)OC (stereo not given)	·	·	·	2.1%	·
Nc1ccccc1OCCOCCOc1ccccc1N	1.0%	-7.3%	0.0%	5.01µM*	-1.2
CC1(c2ccc3ccccc3c2)NC(=O)N(CC(=O)O)C1=O (stereo not given)	0.0%	?	11.0%	1.5%	·
O=S(=O)(c1ccc2ccccc2c1)n1nc(-c2ccco2)nc1NCc1cccc(Cl)c1	·	-5.5%	·	·	·
COCCOCC(O)CN1CCN(c2ccccc2)CC1 (stereo not given)	-14.6%	0.2%	-16.4%	-1.3%	·
CC(C)NC(=O)C1CCCN(S(=O)(=O)c2cccs2)C1 (stereo not given)	-5.0%	1.9%	6.3%	2.24µM*	-2.4
CN(C)S(=O)(=O)c1cccc(COC(=O)c2ccc(Cl)cc2O)c1	-2.4%	0.4%	14.8%	0.7%	·
CCCC1(c2ccccc2)NC(=O)N(CC(=O)c2[nH]c(C)c(C(=O)OCC)c2C)C1=O (stereo not given)	4.8%	-1.7%	-0.2%	?	16.3	PR8 titer=6.66*
N#CC(C#N)=Cc1cccn1-c1ccc(S(N)(=O)=O)cc1	-11.6%	-4.7%	-21.7%	?	-8.5
COc1cc(NS(=O)(=O)c2ccc(NC(=O)COc3ccccc3Cl)cc2)nc(OC)n1	-39.1%	-5.6%	24.3%	14.1µM*	-1.6
O=C(CCCn1c(=O)[nH]c2cc(Cl)ccc2c1=O)NCC1CCCO1 (stereo not given)	-17.8%	?	-1.7%	5.6%	·
CCOc1cc(/C=C2\C(=O)N(Cc3ccc(C)cc3)C(C)=C2C(=O)OC)ccc1O	-30.3%	?	?	14.1µM*	-1.9
Cc1c(Cl)cnc(NC(=O)COC(=O)c2cccc(S(=O)(=O)N3c4ccccc4CC3C)c2)c1Cl (stereo not given)	0.0%	12.3%	0.0%	11.2µM*	-12.7
COc1cc(/C=C/C(=O)OCC(=O)NCc2ccco2)ccc1O	-22.1%	-19.3%	-5.9%	·	·
C[C@@H]1Oc2ccc(C(=O)C[C@@H](C(=O)O)c3ccc4c(c3)OCO4)cc2O1	·	·	·	-3.1%	·
O=C(NC1CCCCC1)c1ccc2c(c1)N(Cc1ccccc1Cl)C(=O)c1ccccc1S2	·	2.9%	·	·	·
CC(C)COc1ccc(-c2nn(-c3ccccc3)cc2C(=O)Nc2nccs2)cc1	-21.0%	-0.5%	43.3%	11.2µM*	-0.1
COCCn1c(C)cc(/C=C2/NC(=O)N(c3ccc(Cl)cc3)C2=O)c1C	-6.1%	-0.4%	10.7%	?	8.0
Cc1ccc(/C=N/NC(=O)CN(Cc2ccccc2)S(=O)(=O)c2ccc3c(c2)OCCO3)cc1	-18.8%	-11.9%	-13.6%	12.6µM*	2.0	PR8 titer=8.5
Nc1ccc(-c2ccc(Nc3cc(S(=O)(=O)O)c(N)c4c3C(=O)c3ccccc3C4=O)cc2)c(S(=O)(=O)O)c1	·	·	·	2.0%	·
Cn1c(SCC(=O)NNC(=S)Nc2ccccc2)nnc1-c1ccncc1	-11.0%	8.5%	·	3.16µM*	0.1
O=C1CC(Nc2ccc(N3CCOCC3)cc2)C(=O)N1c1cccc(C(F)(F)F)c1 (stereo not given)	-9.6%	6.3%	0.5%	11.2µM*	4.3
O=C(Cc1ccc(Cl)cc1)Nc1ccc(N2CCN(C(=O)c3ccco3)CC2)c(Cl)c1	-8.5%	?	-21.0%	0.282µM*	?
SMILES	AmpC no deterg	AmpC inh detg	AMA1 RON2 block	NS1 inh	Flu NS1 inh	others
Cc1onc(-c2ccccc2)c1C(=O)Nc1ccncc1	-11.9%	?	-7.0%	?	·
Cc1ccc(NC(=O)NNC(=O)Cn2nc(-c3ccccc3)c(-c3ccccc3)c(C#N)c2=O)cc1	-36.7%	-2.5%	-0.7%	?	-36.9
CCC(C)OC(=O)c1[nH]c2c(c1C)C(=O)CC(c1ccc(N(C)C)cc1)C2 (stereo not given)	-2.6%	?	-14.7%	10µM*	-24.4
CS(=O)(=O)c1ccc(CNC(=O)C2(C(F)(F)F)CC(CCCO)CCCO2)cc1 (stereo not given)	·	·	-1.1%	·	·
CN(CC(=O)Nc1cccc2ccccc12)C(=O)c1cccc(S(=O)(=O)N(C)C)c1	-3.6%	4.4%	-2.5%	?	-5.6
CCOc1ccc2c(c1)c(=O)c(C(=O)c1ccc3c(c1)OCO3)cn2Cc1ccc(F)cc1	·	-11.7%	·	·	·
COc1ccccc1NC(=O)CC(=O)CSc1nnc(-c2ccc(C)cc2)n1-c1ccccc1	0.5%	2.5%	9.4%	14.1µM*	7.7
O=C(Cn1c2c(sc1=O)C1c3ccccc3OCC1CS2)Nc1ccc(Cl)c(Cl)c1 (stereo not given)	-35.2%	?	26.2%	20µM*	-4.5
CC1(C)[C@H]2CC=C(CN3CCC(N4CCC(C(=O)N5CCCC5)CC4)CC3)[C@@H]1C2	18.8%	7.0%	5.3%	-2.3%	·
[Cl][Pd][Cl].[S-]C1=C2N=CN[C-]2[NH+]=C[N-]1.[S-]c1ncnc2[nH]cnc12	·	·	·	-10.5%	·
O=C(NCC1CCCO1)C(=O)N/N=C\c1ccc2c(c1)OCO2 (stereo not given)	-5.2%	6.5%	7.7%	11.8%	·
N#CCCn1cc(C(CC(=O)c2ccc(Br)cc2)C(=O)O)c2ccccc21 (stereo not given)	-45.3%	-0.6%	10.0%	8.91µM*	17.0
CCN1CCN(C(=O)c2cnn(-c3cccc(C)c3)c2C2CCN(C(=O)OC(C)(C)C)CC2)CC1	·	14.8%	·	·	·
Cc1[nH]c2ccc(C(=O)O)cc2c1C	-10.0%	-9.1%	-3.2%	-64.6%	·
O=C1NN(c2ccc(Br)cc2)C(=O)/C1=C\c1ccc(O)cc1O	?	-12.0%	-1.8%	3.98µM*	-14.0
COCCn1c(C)cc(C(=O)CSc2nc(C)c(C)c(C)n2)c1C	43.9%	2.9%	-0.1%	·	·
Cc1cc(OCC(=O)N[C@@H](CSCc2ccccc2)C(=O)O)c2c(C)c(C)c(=O)oc2c1	-19.9%	-7.2%	-5.3%	12.6µM*	?
O=C(CSc1nc2nc(-c3cccs3)cc(C(F)(F)F)c2c(=O)[nH]1)Nc1c(F)c(F)c(F)c(F)c1F	-30.8%	-5.2%	14.2%	0.3%	·
COc1ccccc1/C=N/NC(=O)c1[nH]c(C)c(C(=O)N/N=C/c2ccccc2OC)c1C	-9.8%	1.9%	9.8%	?	?
Cc1ccc2c(C)nc(Nc3nc(CSc4nnnn4-c4ccccc4)cc(=O)[nH]3)nc2c1	-15.3%	-2.7%	7.9%	14.1µM*	-25.1
